Reference: PubChem BioAssay (NCI)
Compounds without any hit were thinned out: in the full panel of roughly 83,000, 20% have a hit.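 Testing used 96-well plates and a 48-hour single-concentration exposure. Example: -40 means 40% of the starting cells died.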 Activity calls are given as the source filed them. How the source made its calls: active means growth percent below 10; inactive means the rest.

Tested on: HL-60(TB) leukemia
Experiment: NCI-60 one-dose screen, 48 h (100 = growth as untreated, 0 = no growth, -100 = all killed)
Conditions: 10 µM unless noted

Row | SMILES | growth
1 | C[n+]1c(-c2ccccc2)c2cc(N)ccc2c2ccccc21 | 59.4% (inactive)
2 | Cc1cc(C)c(N)c(S(=O)(=O)O)c1 | 106% (inactive)
3 | COC(=O)Nc1ccc(-c2nc(-c3cccc(OC)c3)c(-c3ccnc(Br)c3)[nH]2)cc1 | 44.2% (inactive)
4 | COc1ccc(-c2nc3sc(-c4ccccc4)cn3n2)cc1 | 67.4% (inactive)
5 | COc1ccc2nc3cc(Cl)ccc3c(N3CCN(c4nccc(NCc5ccccc5)n4)CC3)c2c1 | 61.7% (inactive)
6 | Nc1ccc2c(c1)Cc1cc(Cl)c(Cl)cc1-2 | 53.4% (inactive)
7 | COc1ccc(-n2cc(COc3ccc4c5ccnc(C)c5n(CC(C)C)c4c3)nn2)cc1 | -10.6% (active)
8 | CN(C)CCC1(c2ccccc2)CCN(C)C1=O (stereo not given) | 109% (inactive)
9 | CC[C@@](C)(NC(=O)[C@H](C)NC(=O)CCNC(=O)C(C)(C)NC(=O)[C@H](C)NC(=O)[C@@H]1CCCN1C(=O)[C@@](C)(CC)NC(=O)[C@H](Cc1ccccc1)NC(=O)C1CCCN1C(=O)C(C)(C)NC(=O)C1CCCN1C(=O)C(C)(C)NC(C)=O)C(=O)NCCC(=O)N[C@@H](CC(C)C)C(=O)NC(C)(C)C(=O)NCCC(=O)N[C@@H](CC(C)C)C(=O)NC(C)(C)C(=O)NC(C)(C)C(=O)N[C@@H](CC(C)C)C(=O)NCCC(=O)NCO (stereo not given in full) | -62.3% (active)
10 | C=CC(=O)Nc1cccc(-c2nc(SC)nc(Nc3cccc(OC)c3)c2C#N)c1 | 42.2% (inactive)
11 | CCCCOP(=O)(OCCCC)C(C(=O)OCC)C(CC(=O)OCC)C(=O)OCC (stereo not given) | 102% (inactive)
12 | C[C@]12CC[C@@H]3c4ccc(O)c(N)c4CC[C@H]3[C@@H]1CC[C@@H]2O | 85.3% (inactive)
13 | COc1ccc(-c2cc(-c3ccc(OC)c(OC)c3)nc(SCCCC(=O)NO)n2)cc1 | -34.9% (active)
14 | O=C(/C=C/c1c[nH]c2ccccc12)c1ccc(O)c(CN2CCN(c3ccc(F)cc3)CC2)c1 | 97% (inactive)
15 | N#Cc1c(N)c(C(=O)c2ccc3c(c2)OCCO3)n2c1CCCC2 | -19.2% (active)
16 | COc1ccc(Nc2nc(N)nc3c2CCc2occc2-3)cc1 | 88.8% (inactive)
17 | Cn1cnc([N+](=O)[O-])c1/C=C1\Oc2ccc(Cl)cc2C1=O | 60% (inactive)
18 | S=C(N/N=C/c1cc(Cl)cc(Cl)c1)NC12CC3CC(CC(C3)C1)C2 | 104% (inactive)
19 | Cc1nc2sc(C(=O)Nc3cccc4ccccc34)c(N)c2cc1C(O)c1ccccc1 (stereo not given) | -55.1% (active)
20 | O=C1OCC2=C1C(c1cccc(Br)c1)c1cc3c(cc1N2CCO)CCC3 (stereo not given) | -25.5% (active)

Row | SMILES | growth
21 | CC(C)CCCC(=O)O | 109% (inactive)
22 | O=c1c2cc(Br)cc(Br)c2nc(-c2ccc(Cl)cc2)n1/N=C\c1ccccc1F | 82% (inactive)
23 | Cc1nc2ccccc2c(/C=C/c2ccc(F)cc2)c1C(=O)/C=C/c1ccccc1 | 7.37% (active)
24 | CCn1c(SCCc2ccccc2)nnc1-c1nn(-c2ccc(Cl)cc2Cl)c(-c2ccc(Cl)cc2)c1C | 67.8% (inactive)
25 | CCCCCCCCCCCCCCCC[N+]1(C)CCCC1c1cccnc1 (stereo not given) | 1.61% (active)
26 | O=C(Nc1ncc(Cc2ccc(Cl)cc2)s1)c1ccc2c(c1)OCCO2 | -49.3% (active)
27 | Cc1ccc(C)c(COc2cc(NC(=O)c3ccc4c(c3)OCO4)ccc2N(C)S(C)(=O)=O)c1 | -5.51% (active)
28 | COc1cc(OCc2cccc(-c3ccccc3)c2C)cc(OC)c1CN1CCCCC1C(=O)NCCOCCOCCN (stereo not given) | -42.4% (active)
29 | CCC(CC)n1c(C)cc(=O)n1C(CC)CC | 88% (inactive)
30 | O=c1cc(Cl)[nH]c(=O)[nH]1 | 91.7% (inactive)
31 | C#CCCCCCCC[C@@H]1OC(=O)[C@H]([C@@H](C)CC)NC(=O)[C@H]([C@@H](C)CC)NC(=O)CC(=O)[C@@H]1C | 103% (inactive)
32 | COc1cc(/C=C/C(=O)c2ccc(NC(=O)CN3CCN(c4cc5c(cc4F)c(=O)c(C(=O)O)cn5C4CC4)CC3)cc2)cc(OC)c1OC | -33.7% (active)
33 | O=C(N=Nc1c(O)[nH]c2ccccc12)Nc1ccc(F)cc1 | 94.5% (inactive)
34 | Cc1ccc2nc(-c3ccc(C(=O)NNC(=S)Nc4ccccc4)cc3)[nH]c2c1 | 98% (inactive)
35 | O=C(O)Cc1ccc(Cl)cc1 | 22.4% (inactive)
36 | O=c1oc2ccc(I)cc2c(=O)n1-c1ccc(Br)cc1F | -27.8% (active)
37 | C=C1C(=O)O[C@H]2[C@H]1CC/C(COC(=O)c1cc3cc(F)ccc3[nH]1)=C\CC[C@@]1(C)O[C@@H]21 | -32.6% (active)
38 | N#C/C(=C\c1ccc(Br)cc1)n1nnc2cc(Cl)c(Cl)cc21 | -0.568% (active)
39 | CC(C)C1=NOC(=O)C1=Cc1cn(-c2cccnc2)nc1-c1ccccc1 | -0.56% (active)
40 | Clc1cccc(Nc2ncnc3ccc(-c4cnc5[nH]ccc5c4)cc23)c1 | 105% (inactive)
